Data taken from PubChem BioAssay (EPA / NIEHS).
Results filed as inconclusive are left out. Active and inactive are the calls of the source. The calls were made as follows: active = hit-call score of the fitted dose curve at least 0.9, where 1 is the maximum; inconclusive = response in the unintended direction; inactive = score below 0.9.

read-out: sulfotransferase (SULT2A), SULT2A1 (gene 6822); assay: CLD_SULT2A_6hr: CellzDirect (CLD) Gene Expression Assay for sulfotransferase (SULT2A) at 6 hours (AID 2283669);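 also: hits raise transcript level above the DMSO vehicle baseline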
Experimental: CLD_6hr is a cell-based, multiplexed-readout assay that uses hepatocyte, a human liver primary cell, with measurements taken at 6 hours after chemical dosing in a 96-well plate.CLD_SULT2A_6hr is one of 16 assay component(s) measured or calculated from the CLD_6hr assay. It is designed to make measurements of mRNA induction, a form of inducible reporter, as detected with chemiluminescence signals by Quantitative Nuclease Protection Assay (qNPA) technology.Data from the assay component CLD_SULT2A_6hr was analyzed at the endpoint, CLD_SULT2A_6hr, in the positive analysis fitting direction relative to DMSO as the negative control and baseline of activity. Using a type of inducible reporter, gain-of-signal activity can be used to understand changes in the reporter gene as they relate to the gene SULT2A1. Furthermore, this assay endpoint can be referred to as a primary readout. To generalize the intended target to other relatable targets, this assay endpoint is annotated to the transferase intended target family, where subfamily is sulfotransferase.
Human hepatocyte cultures were treated daily for two consecutive days with fresh dosing solutions containing appropriate concentrations of the 320 ToxCast chemicals (chemical identities were blinded to CellzDirect and other ToxCast collaborators), vehicle control (0.2% DMSO), and positive control inducers as summarized in Table 1. Due to the large number of treatment groups and chemicals examined, the ToxCast chemicals were divided into two groups (spanning two independent cultures of hepatocytes from separate donor preparations (Hu778: ToxCast plates 1 and 2; Hu776: ToxCast plates 3 and 4). Each preparation of human hepatocyte cultures was treated with respective vehicle control, medium only control, set of six positive controls/reference chemicals for the five hepatic receptor pathways, and a subset of eight of the ToxCast chemicals (indoxacarb, pyrithiobac-sodium, norflurazon, cyhalofop-butyl, methomyl, thiram, acetochlor, and propiconazole). These replicate data, coupled with internal replicates designed within the blinded ToxCast chemical library, provided additional data to evaluate interindividual differences between hepatocyte preparations and their potential impact on chemical profiles.Cell morphology and integrity were evaluated using phase-contrast microscopy as an indicator of hepatocyte cell health (Tyson & Green, 1987). Cultures for each treatment group (i.e., media, vehicle [0.2% DMSO], positive control inducers [multiple concentrations], and the ToxCast chemicals [multiple concentrations]) were observed and cell morphology was assessed relative to vehicle control cultures at each harvest time point (0, 6, 24, or 48 h). […] Images were evaluated at the conclusion of the study to assess changes in cell integrity and account for the effects of chemical exposure on uncharacteristic changes in concentration-dependent gene expression profiles. The results from these determinations of apparent cytotoxicity were annotated (yes/no) alongside the corresponding qNPA data for reference.At the conclusion of each treatment period, hepatocyte cultures (96-well) were washed with 1 volume of HBSS, lysed by addition of 25 ul ArrayPlate lysis buffer (HTG, Tucson, AZ), and 70 ul/well of Denaturation Oil, denatured by incubation at 95C for 10 min, and frozen at approximately -70C until analysis by nuclease protection assay (qNPA) (Roberts et al., 2007). For qNPA analysis, cell lysates were thawed at 50C for approximately 30 min, qNPA probes were added, and samples were incubated at 95C for 10 min to begin the detection process by denaturing the target RNA, dissociating the duplexes and secondary structure hybridization. At the conclusion of the hybridization period, S1 nuclease reagent was added to each sample to digest all nonprotected nucleotides at 50C for 60-90 min. […]

Compound | outcome | AC50
CCOP(=S)(OCC)Oc1cc(C)nc(C(C)C)n1 | inactive | –
N#CSCSC#N | inactive | –
CSc1nc(NC(C)C)nc(NC(C)C)n1 | inactive | –
COP(=O)(OC)SCn1c(=O)oc2cc(Cl)cnc21 | inactive | –
CC1=NNC(=O)N(/N=C/c2cccnc2)C1 | inactive | –
Cc1ccn2nc(S(=O)(=O)Nc3c(F)cccc3F)nc2n1 | inactive | –
COc1cccc(C(=O)NN(C(=O)c2cc(C)cc(C)c2)C(C)(C)C)c1C | inactive | –
CNC(=O)ON=C(C)SC | inactive | –
CSc1nnc(C(C)(C)C)c(=O)n1N | inactive | –
CC(C)N(C(=O)SCC(Cl)=C(Cl)Cl)C(C)C | inactive | –
CC(C)=CC1C(C(=O)OCN2C(=O)C3=C(CCCC3)C2=O)C1(C)C (stereo not given) | inactive | –
O=C(O)c1cc(Oc2ccc(C(F)(F)F)cc2Cl)ccc1[N+](=O)[O-] | – | 0.00442 µM (active)
CNc1cnn(-c2cccc(C(F)(F)F)c2)c(=O)c1Cl | inactive | –
COP(=O)(NC(C)=O)SC (stereo not given) | inactive | –
CCc1cccc(C)c1N(C(=O)CCl)C(C)COC (stereo not given) | inactive | –
CN(C)NC(=O)CCC(=O)O | inactive | –
CON=C(C(=O)OC)c1ccccc1CON=C(C)c1cccc(C(F)(F)F)c1 | inactive | –
CCOP(=S)(OCC)SCCSCC | inactive | –
CCC(CC)Nc1c([N+](=O)[O-])cc(C)c(C)c1[N+](=O)[O-] | inactive | –
CCc1cccc(CC)c1N(COC)C(=O)CCl | inactive | –

Compound | outcome | AC50
CCOC(=O)COc1cc(-c2nn(C)c(OC(F)F)c2Cl)c(F)cc1Cl | inactive | –
CC(C1CC1)C(O)(Cn1cncn1)c1ccc(Cl)cc1 (stereo not given) | inactive | –
CNC(=O)ON=C(SC)C(=O)N(C)C | inactive | –
CN1COCN(Cc2cnc(Cl)s2)C1=N[N+](=O)[O-] | inactive | –
CCCOCC(=Nc1ccc(Cl)cc1C(F)(F)F)n1ccnc1 | inactive | –
CC(COc1ccc(Oc2ccccc2)cc1)Oc1ccccn1 (stereo not given) | inactive | –
C[Si](Cn1cncn1)(c1ccc(F)cc1)c1ccc(F)cc1 | inactive | –
CNC(=O)Oc1cccc2c1OC(C)(C)O2 | inactive | –
COP(=O)(OC)OC(Br)C(Cl)(Cl)Br (stereo not given) | inactive | –
CCOP(=S)(Oc1cnc(C(C)(C)C)nc1)OC(C)C (stereo not given) | – | 10.8 µM (active)
CCC(=NOC/C=C/Cl)C1=C(O)CC(C2CCOCC2)CC1=O (stereo not given) | inactive | –
CCOP(=S)(OCC)Oc1ccc([N+](=O)[O-])cc1 | inactive | –
FC(F)C(F)(F)OCC(Cn1cncn1)c1ccc(Cl)cc1Cl (stereo not given) | inactive | –
CC(=NC#N)N(C)Cc1ccc(Cl)nc1 | inactive | –
C#CC(C)(C)NC(=O)c1cc(Cl)cc(Cl)c1 | inactive | –
CCCSP(=O)(OCC)Oc1ccc(Br)cc1Cl (stereo not given) | inactive | –
CCCCN(CC)c1c([N+](=O)[O-])cc(C(F)(F)F)cc1[N+](=O)[O-] | inactive | –
Nc1nc(N)nc(NC2CC2)n1 | inactive | –
CCCCSP(=O)(SCCCC)SCCCC | inactive | –
O=[N+]([O-])c1cc(C(F)(F)F)c(Cl)c([N+](=O)[O-])c1Nc1ncc(C(F)(F)F)cc1Cl | inactive | –
